AmpC inh no detg: qHTS Inhibitors of AmpC Beta-Lactamase (assay without detergent) | AmpC nitrocefin hydrolysis, absorbance 480 nm, 0.0001% Triton | hit rate 0.52% among 330,000 | Potency, µM (doses to about 57.1 µM), for inactives: at the top dose activity change, negative = inhibition, hits mostly inhibitors | P00811;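 further: plate controls were no compound for no effect and no enzyme for full effect; nearly all actives have a fitted effect of over 20% in size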
Target sequence (P00811 whole entry, looked up): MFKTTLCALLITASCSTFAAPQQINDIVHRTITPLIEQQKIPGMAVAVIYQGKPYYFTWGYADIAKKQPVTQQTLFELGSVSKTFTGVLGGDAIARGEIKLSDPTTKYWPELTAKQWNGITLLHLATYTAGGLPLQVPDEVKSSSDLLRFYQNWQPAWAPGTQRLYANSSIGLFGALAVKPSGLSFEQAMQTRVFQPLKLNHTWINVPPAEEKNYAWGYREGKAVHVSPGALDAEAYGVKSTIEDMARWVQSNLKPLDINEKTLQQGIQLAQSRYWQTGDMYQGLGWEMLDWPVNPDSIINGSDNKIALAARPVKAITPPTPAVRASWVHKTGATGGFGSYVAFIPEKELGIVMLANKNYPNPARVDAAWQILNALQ
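AmpC (5.3 nM in the dispensed reagent) in 20 mM phosphate pH 7.0 with 0.01% (detergent screen) or 0.0001% Triton X-100 was preincubated with compounds for 15 min at room temperature. Nitrocefin was then added from an 800 uM solution, and hydrolysis was followed at 480 nm.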
AMA1 RON2 block: qHTS for Inhibitors of AMA1-RON; Towards Development of Antimalarial Drug Lead: Primary Screen | Plasmodium falciparum AMA1 (3D7) - RON2 peptide interaction | AlphaScreen AMA1-biotinylated RON2 peptide binding | Potency, µM (series often up to 58.2 µM), inactives show top-dose activity change, negative = inhibition, usual class: inhibitors | hit rate 0.2% among 360,000 | AID 720542, 2013;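 further: 0% = vehicle wells and -100% = peptide control; nearly all actives have a fitted effect of over 45% in size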
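AMA1 (3D7) with his tag at 25 nM final met compounds first, then biotinylated RON2 peptide at 25 nM; detection used donor plus acceptor beads, 10 µg/mL apiece, read by AlphaScreen after 30 min at room temperature.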
AmpC inh detg: qHTS Inhibitors of AmpC Beta-Lactamase (assay with detergent); P00811; AmpC hydrolysis of nitrocefin, absorbance 480 nm, 0.01% Triton; Potency, µM (doses to about 114 µM), for the others: at the highest dose activity change, negative = inhibition, usual class: inhibitors; hit rate 0.041% among 370,000;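 further: 0% = no-compound wells and -100% = no-enzyme wells; nearly all actives have a fitted effect of over 25% in size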
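20 mM phosphate pH 7.0 + 0.01% (detergent screen) or 0.0001% Triton X-100; 5.3 nM AmpC reagent; cpd preinc 15 min RT; nitrocefin (800 uM stock) to start; A480 q20 s × 4 min; Activity was normalised to no-enzyme and no-compound control wells.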
HCV inhibitor: qHTS Assay for Inhibitors of Hepatitis C Virus (HCV) | AID 651820, 2012 | Potency, µM (highest dose often 41.8 µM), without a hit: top-dose activity change, negative = inhibition, actives largely listed as inhibitors | hit rate 3.4% among 340,000 | Huh7.5.1 HCVcc-Cre infection, luciferase reporter, 44 h
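Reporter virus HCVcc-Cre (~0.5 moi) infects cells exposed to compound; seeding density 1,000 cells/well with 4 h settling beforehand. Luminescence, 15 sec read, taken 44 h post-infection following a 15 min RT substrate incubation.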
Pf growth 48h: Primary qHTS for delayed death inhibitors of the malarial parasite plastid, 48 hour incubation | Potency, µM (titrated, usually from 28.7 µM), for inactives: at the highest dose activity change, negative = inhibition, hits mostly inhibitors | hit rate 5.9% among 310,000 | AID 504832, 2011 | P. falciparum luciferase growth in erythrocytes, 48 h
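Luciferase-expressing P. falciparum in infected erythrocytes (2% hematocrit, 0.1% parasitemia final) in RPMI 1640/0.5% Albumax were exposed to compound for 48 hours at 37 C, 5% CO2; growth read as luminescence.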
Pf growth 96h: Primary qHTS for delayed death inhibitors of the malarial parasite plastid, 96 hour incubation; AID 504834, 2011; hit rate 6.9% among 320,000; Potency, µM (doses to about 28.7 µM), without a hit: at the top dose activity change, negative = inhibition, hits mostly inhibitors; P. falciparum luciferase reporter growth, 96 h
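Cell-based qHTS: luciferase-tagged P. falciparum in erythrocytes (2% hematocrit, 0.05% parasitemia final) incubated with compounds for 96 hours, 37 C, 5% CO2; luciferase detection reagent then added and luminescence measured.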
* = called active by the depositor; ? = inconclusive; · = no result given; [ ] = remark or other dose. Rows were chosen to be rich in hits. Some 11% of all compounds tested hit in one or more screens of this group. The call rests on the fitted dose curve; in most records, active means well fitted curve in the direction sought with a large enough effect; inconclusive means small, poorly fitted or top-dose-only effect, or another doubt; inactive means no such curve, though single readings can be large; an effect the other way counts as inactive or inconclusive. Unless noted, on the % scale 0 is the no-effect control and ±100 the full control effect; potency means the concentration at half of the fitted maximal effect.

SMILES	AmpC inh no detg	AMA1 RON2 block	AmpC inh detg	HCV inhibitor	Pf growth 48h	Pf growth 96h
CCCCc1nn2c(=O)cc(COC(=O)c3ccccc3NC(=O)c3ccccc3OC)nc2s1	·	·	11.8%	·	·	·
COc1ccc2cc(CN(CC3CCCO3)S(=O)(=O)c3ccccc3)c(=O)[nH]c2c1 (stereo unspecified)	46.4%	-0.4%	-9.8%	-9.1%	-15.6%	·
Cc1ccc(-c2nc(NC(=O)CSc3cc(C)c4ccccc4n3)ns2)cc1	-14.2%	-2.8%	22.0%	6.5%[8.37 µM]	29.7%	14.7µM*
Cc1cccc(-n2c(N)c(C(=O)NCCN3CCOCC3)c3nc4ccccc4nc32)c1	174.8%	12.0%	?	?	·	9.28µM*
CC(=O)c1ccc(N2CCN(C(=O)C3CCCN(S(=O)(=O)c4cnc[nH]4)C3)CC2)cc1 (stereo unspecified)	-6.7%	15.1%	0.0%	-5.0%	?	5.86µM*
COc1cc(C)c(NC(=O)c2cc(C3CC3)nc3c2cnn3C(C)C)cc1OC	161.9%	-10.3%	7.2%	5.01µM*	?	?
COc1ccccc1NC(=S)N1CCN(C/C=C/c2ccccc2)CC1	85.1%	?	?	5.1%	-1.0%	?
CC(NC(=O)CN(C)Cc1nc2ccccc2c(=O)[nH]1)c1ccccc1 (stereo unspecified)	2.6%	160.7%	-3.7%	-8.0%	·	?
CN(C)CCCN(C(=O)c1ccc2c(c1)CCCC2)c1nc2c(F)cccc2s1	118.8%	?	3.2%	7.94µM*	9.28µM*	?
Cc1cc(C)nc(NS(=O)(=O)c2ccc(NC(=O)COc3ccc(C(C)(C)C)cc3)cc2)n1	·	·	-3.1%	·	·	·
CCn1c(=O)n(CC)c2cc([N+](=O)[O-])c(N3CCNCC3)cc21	-2.3%	6.1%	5.3%	?	-18.1%	5.86µM*
COc1ccc(NC(=O)CSc2nc(C)cs2)c(OC)c1	-11.2%	-13.6%	0.7%	-21.0%	20.2%	?
CCn1cc(C(=O)N(C)Cc2ccccc2)c(=O)c2cc(S(=O)(=O)N3CCCCC3)ccc21	·	·	-1.7%	·	·	·
CC1CCc2cc(F)ccc2N1C(=O)CSc1nnc2c(n1)[nH]c1ccc(F)cc12 (stereo unspecified)	-9.6%	0.1%	0.2%	?	1.04µM*	?
Cc1ccc2c(c1)c(=O)c(C(=O)c1ccc3c(c1)OCO3)cn2Cc1ccc(Cl)cc1	·	·	-13.3%	·	·	·
N#Cc1c(-c2ccccc2)c(-c2ccccc2)n(Cc2ccco2)c1NC(=O)c1cccs1	-36.1%	-17.0%	2.6%	2.82µM*	?	2.1%
Cc1ccc(-c2nc(CN3CCCCC3c3cccc(F)c3)c(C)o2)o1 (stereo unspecified)	30.8%	-15.1%	4.5%	-12.4%	?	-13.0%
CC1CCCC(C)N1CCCNC(=O)c1ccc2c(c1)NC(=O)c1ccccc1S2 (stereo unspecified)	16.0%	-1.2%	2.0%	?	4.15µM*	?
COc1ccccc1C1C2=C(N=c3s/c(=C/c4cccc(OCC(=O)O)c4)c(=O)n31)c1ccccc1CC2 (stereo unspecified)	115.1%	-4.6%[11.6 µM]	-1.0%	?	10.4µM*	?
COC(=O)C1=C(CN2CCc3ccccc32)NC(=O)NC1c1cc(C)ccc1C (stereo unspecified)	-41.2%	-3.9%	-3.3%	?	10.4µM*	·
O=C(CC1C(=O)NCCN1CCCc1ccccc1)NCCc1ccccc1Cl (stereo unspecified)	140.4%	17.4%	-1.7%	-13.1%	13.1µM*	?
Cc1ccc(CN2C(=O)c3ccccc3CC2(C)C(=O)NC2CCCCC2)cc1 (stereo unspecified)	·	·	1.7%	·	·	·
CN(C)CCCCOc1ccc(F)cc1	-9.2%	-17.7%	1.5%	-9.5%	-18.9%	11.7µM*
O=C(OCc1cc(=O)n2c3c(sc2n1)CCCC3)c1cccc(NC(=O)c2ccccc2F)c1	·	·	-9.7%	·	·	·
Cc1cc(C)c(NC(=O)Cn2c(=O)n(-c3cccc(C(F)(F)F)c3)c(=O)c3c(C)c(C)sc32)c(C)c1	·	·	24.5%	·	·	·
SMILES	AmpC inh no detg	AMA1 RON2 block	AmpC inh detg	HCV inhibitor	Pf growth 48h	Pf growth 96h
CC(SC#N)C(=O)C12CC3CC(CC(C3)C1)C2 (stereo unspecified)	-10.6%	-15.9%	4.6%	-0.1%	13.1µM*	30.1%
Cc1nn(-c2ccccn2)c2c1C(c1c(F)cccc1Cl)C1=C(N2)c2ccccc2C1=O (stereo unspecified)	-41.1%	·	-1.3%	6.9%	10.4µM*	9.28µM*
O=S(=O)(Nc1cccc(-c2ccc(N3CCCC3)nn2)c1)c1ccccc1C(F)(F)F	·	·	-2.5%	·	·	·
O=C(c1cc2ccccc2oc1=O)N1CCN(c2ccc(F)cc2)CC1	·	·	28.3%	·	·	·
Cc1cccc(CNC(=O)CCn2c(=O)c3cccn3c3ccc(F)cc32)c1	·	·	-2.5%	·	·	·
COc1cc(NC(=O)C2=C(N3CCOCC3)/C(=C\c3ccc(N(C)C)cc3)CCC2)cc(OC)c1OC	-16.5%	-29.7%	1.0%	6.31µM*	14.7µM*	?
Nc1nc(N)c2nc(-c3ccccc3)c(N)nc2n1	-21.7%	4.0%	-10.3%	13.3%[8.37 µM]	1.69µM*	3.79µM*
C[C@H]1C[C@@H](C)C(=O)[C@@H]([C@H](O)CC2CC(=O)NC(=O)C2)C1	-7.7%	4.1%	3.8%	?	0.0329µM*	?
CC(C)Cc1nn2c(=O)cc(COC(=O)c3ccccc3NC(=O)c3ccccc3)nc2s1	·	·	4.8%	·	·	·
C/C(=N\NC(=O)C1(C)CC1(Br)Br)c1ccc(NC(=O)c2ccc(C)o2)cc1 (stereo unspecified)	-50.6%	-9.6%	-5.1%	?	?	9.28µM*
CCOC(=O)C1=C(CSc2nc3ccccc3s2)NC(=O)NC1c1ccc(OC)cc1 (stereo unspecified)	22.4%	-3.9%	-6.0%	?	-16.4%	?
CCSc1ncnc2c1oc1ccccc12	-12.9%	24.1%	?	3.9%	52.5%	42.5%
Cc1cc(C)cc(NC(=O)CSc2nnc(COc3ccccc3Cl)o2)c1	·	·	-9.7%	·	·	·
CCCC(=O)N1CCN(c2nc3ccc(CC)cc3s2)CC1	46.3%	1.3%	?	12.5%	?	?
O=C(c1cccs1)N1CCC(N2CCN(c3ccccc3)CC2)CC1	-8.4%	-12.1%	-7.9%	-5.6%	0.8%	3.29µM*
Cc1cc(N2CCN(c3ccc(C(F)(F)F)cc3[N+](=O)[O-])CC2)c2ccccc2n1	129.7%	-27.9%	2.6%	10µM*	13.1µM*	7.38µM*
CCOc1ccc(NC(=O)CSC2=Nc3ccccc3C3=NC(Cc4ccccc4)C(=O)N23)cc1 (stereo unspecified)	·	·	-6.8%	·	·	·

From PubChem
